Compounds with a hit are over-represented: about 2.9% of the library has one in this group of screens.
N-glyco inh: blocks N-linked glycosylation in D54 reporter cells | D54 ERlucT glycosylation luciferase reporter, 24 h; percent of 100 nM tunicamycin response | reporter increase, % at 12.5 µM | 360,000 tested, 0.23% active;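 active = mean luciferase reporter signal, scaled so untreated is 0 and the glycosylation-blocking control 100, at or above a set limit in every replicate; inconclusive = mean reaches the limit but not every replicate does; inactive = mean below the limit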;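 also: luciferase carries N-glycosylation sites so blocking glycosylation raises the light; 0% = median of neutral control wells and 100% = median of 100 nM tunicamycin wells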
MITF act: increases MITF-driven TRPM1 promoter luciferase signal. SK-MEL-5 TRPM1-promoter luciferase, 24 h; % of positive control, neutral wells = 0. activation, % at 12.5 µM. 300,000 tested, 0.75% active;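 active = mean activation of at least 80% with every replicate also reaching 80%; inconclusive = mean reaches 80% but some replicate falls short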;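 also: 0% = neutral control wells and 100% = parthenolide positive control wells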
PfHsp90 yeast 2: reduces growth (ATP signal) of yeast expressing P. falciparum Hsp90; S. cerevisiae expressing PfHsp90, BacTiter-Glo ATP, 48 h; yeast lacking PDR1 and PDR3 efflux regulators; inhibition, % at 9.4 µM; 310,000 tested, 0.32% active; AID 504621;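 active = every replicate shows inhibition above about 80%, whatever the replicate mean, limit read from the data; inconclusive = mean inhibition reaches the set limit but some replicate falls short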;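 also: 0% = DMSO neutral controls and 100% = 20 µM radicicol positive controls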
TRPM1 prom inh: MITF TRPM1 promoter inhibition in SK-MEL-5 cells; SK-MEL-5 TRPM1 promoter luciferase, 24 h; inhibition, % at 12.5 µM; 330,000 tested, 0.83% active;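 active = mean inhibition across replicates of 60% or more, whatever share of single replicates reaches that level; inconclusive = some that reach 60%, reason not given; inactive = mean inhibition across replicates below 60%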
NSD2 HMT inh: NSD2 (human) methyltransferase inhibition; NSD2 peptide methylation, AlphaScreen, 120 min; inhibition, % at 12.5 µM; AID 743445; O96028; 310,000 tested, 0.54% active; in the data active = inhibition above about 50%
Wnt bcat act: activates Wnt/beta-catenin signaling in a reporter cell assay; AID 743398; activator, plate reader; 300,000 tested, 1.2% active; activation, % at 9.35 µM; in the data active = activation above about 30%, passing the limit was not always enough; inconclusive = no clear call, values can overlap the other calls;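 also: 0% = neutral control wells and 100% = positive control wells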
Active calls of the source: *; ? = inconclusive; / = not tested or not shown.

SMILES	N-glyco inh	MITF act	PfHsp90 yeast 2	TRPM1 prom inh	NSD2 HMT inh	Wnt bcat act
Nc1nc(Cl)cc(N2CCC(c3cc(-c4ccc(Cl)cc4)n[nH]3)CC2)n1	2	-66	-32	65*	-1	1
O=C(Nc1ccc2c(c1)OCO2)c1ccc(=O)[nH]n1	1	13	-7	-12	/	-1
CC1CCc2c(sc(NC(=O)COC(=O)C3CCCO3)c2C#N)C1 (stereo not given)	1	20	-4	-18	-1	2
NC(=O)NC[C@@H]1CC[C@@H](Cc2ccc(-c3ccccc3)cc2)O1	-2	118*	15	-124	/	/
Cc1ccc(NC(=O)c2cc(N3C(=O)C=CC3=O)ccc2N2CCOCC2)cc1	-4	-80	106*	80*	2	-3
CCCCN(C(=O)CCC(=O)Nc1cc(C)on1)C(C(=O)NC(C)(C)C)c1ccccc1Cl (stereo not given)	0	-1	-25	0	-6	-2
CC(C)(C)c1csc(NC(=O)c2ccc(Cl)s2)n1	-7	38	-41	-41	8	/
Cc1ccc(N2NC(=O)/C(=C/c3ccc(-c4ccc(Cl)c(C(=O)O)c4)o3)C2=O)cc1	0	6	-36	-2	20	0
O=C1CN(c2ccc(Cl)cc2)C(=O)CN1NC(=S)Nc1ccc(Cl)cc1	0	0	-2	1	1	/
Cc1cnc(NC(=O)CC2CCCC2)s1	-1	51	0	-51	-2	-1
CCc1ccc(S(=O)(=O)/N=C2\C=C(Nc3ccc(O)cc3)C(=O)c3ccccc32)cc1	-19	-99	-18	100*	29	/
O=C(NC(CC(=O)N1CCN(c2ccc([N+](=O)[O-])cc2)CC1)c1ccccc1)c1ccccc1Cl (stereo not given)	0	-2	8	2	1	-1
Nc1ccc(Oc2cccc(Oc3ccc(N)cc3)c2)cc1	0	-81	29	81*	/	-18
O=c1[nH]c(=O)n(C2CC(O)C(CO)O2)cc1I (stereo not given)	81*	/	2	-8	0	2
O=C(Nc1cccc([N+](=O)[O-])c1)Nc1ccc2c(c1)OCCO2	-8	90*	11	-82	0	10
COc1ccc(/C=C2/SC(=S)N(CCCC(=O)Nc3ccccc3C(=O)O)C2=O)cc1	0	/	-11	41	46	-7
COc1ccc(-n2cc3ccc([N+](=O)[O-])cc3n2)cc1	-12	23	15	-23	-1	41*
Cc1ccc(-n2c(Cc3cccs3)nnc2SCC(=O)Nc2ccc(OCc3ccccc3)cc2)cc1	/	/	/	/	1	/
CCC(C)CNC(=O)c1cn(C(C)c2ccccc2)nn1 (stereo not given)	/	/	/	/	14	/
c1ccc(Cn2nc(-c3ccccc3)nc2-c2ccccc2)cc1	-1	19	9	-19	-2	/
CC1(C)CC2(C)OC2C2(C1)N=NC(=Nc1ccccc1)O2 (stereo not given)	45*	/	/	/	17	/
CC(=O)N(/N=C1\Sc2ccccc2C1=O)c1ccc(C)cc1C	-12	-46	32	45	0	/
C[C@@H]1COc2cccc(NCCO)c2S(=O)(=O)N1	/	/	/	/	/	-3
O=C(SCc1c(O)c2ccccc2oc1=O)c1ccccc1	0	/	/	/	0	2
CCN1/C(=C/c2ccc3cc(C)ccc3[n+]2C)Sc2ccc3sccc3c21	1	-77	11	77*	7	-4
SMILES	N-glyco inh	MITF act	PfHsp90 yeast 2	TRPM1 prom inh	NSD2 HMT inh	Wnt bcat act
O=C(NCCN1CCOCC1)c1ccc(Cl)c(Cl)c1	0	/	-9	-6	-2	0
CC(NC(=O)CN(c1cccc(C(F)(F)F)c1)S(=O)(=O)c1ccc(Cl)c([N+](=O)[O-])c1)c1ccccc1 (stereo not given)	14	-78	-25	79*	31	-5
COc1cccc(Oc2cn[nH]c2-c2ccc(OCC(=O)NN)cc2O)c1	1	-3	-3	3	4	-2
COc1ccc(OCc2n(CC(=O)OC3CC(C)CCC3C(C)C)c3ccccc3[n+]2C)cc1 (stereo not given)	4	-79	-12	82*	21	15
Cc1ccc(CCNC(=O)c2nnn(-c3cc(C)cc(C)c3)c2N)cc1	-1	/	12	-7	-3	/
c1ccc2c(-c3csc(-c4ccncc4)n3)c[nH]c2c1	-10	126*	45	-114	-3	28
CCCCCCC[N+](CC)(CC)CCCCc1ccc(Cl)cc1	11	-74	-24	76*	/	-3
O=C1C2C3C=CC(CNS(=O)(=O)c4ccccc4[N+](=O)[O-])(O3)C2C(=O)N1c1ccccc1 (stereo not given)	-1	-3	111*	-2	5	0
CCN(CC)c1ccc(NC2=C(Cl)C(=O)c3ccccc3C2=O)cc1	-17	-92	-38	92*	14	/
O=C(COc1ccc(Cl)cc1Cl)Nc1ccc(Cl)cn1	-19	96*	-2	-86	/	13
CC1=NN(c2nc(-c3ccc(C)cc3)cs2)C(=O)C1N=Nc1ccc(C(N)=O)cc1 (stereo not given)	3	-101	-7	102*	-2	-32
COc1cc(C(C[N+](=O)[O-])c2c(N)n(C)c(=O)n(C)c2=O)ccc1O (stereo not given)	?	-7	-6	6	5	1
O=C(CN1C(=O)NC2(CCCCC2)C1=O)Oc1ccc2c(C(F)(F)F)cc(=O)oc2c1	3	0	-14	0	-1	-3
O=C(NNC(=O)c1ccc([N+](=O)[O-])o1)c1ccccc1	-4	-26	14	28	3	/
COc1ccc(-c2nn(-c3ccccc3)cc2C#N)cc1	1	105*	-25	-99	-2	/
O=C(OCc1ccc(F)cc1)c1cc(S(=O)(=O)N2CCCCC2)ccc1N1CCOCC1	-2	0	-86	2	-1	-3
COc1ccc(N2CCN(Cc3nc(-c4ccc(Cl)cc4Cl)no3)CC2)cc1	2	0	-16	5	17	/
Cc1cc(C(=O)Nc2ccc(Cl)c(Cl)c2)n(-c2ccccc2)n1	/	/	/	/	-3	/
CCOC(=O)c1c(C)n(C)c2ccc(OCC(O)CNC(CC)CO)cc12 (stereo not given)	2	-7	14	5	4	/
O=C(C=Cc1ccccc1)CC(c1ccccc1)N1CCOCC1 (stereo not given)	8	-75	13	76*	/	10
O=C(Nc1ccccn1)c1ccccc1	-1	82*	18	-83	1	26
N/C(=N\OC(=O)c1ccc(Cl)cc1)c1ccccn1	-20	9	/	-18	-1	/
OC1CCN(c2c3c(nc4cc(-c5cccc(F)c5)nn24)CCCC3)CC1	-1	88*	6	-85	/	5
